A selection: hits, their analogues and other compounds. The true share with any hit is near 3%.
LDHA block – qHTS assay for inhibitors of human lactate dehydrogenase; purified LDHA, NADH/diaphorase-resazurin fluorescence; stronger effect = lower value; activity change, % (values are at about 110 or 230 µM); 0.15% of 480,000 active; in the data active = activity change below about -30%; inconclusive = mostly about -25% to -30%;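 also: plate controls were DMSO wells for no effect and wells without enzyme for full effect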
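Human LDH5 (2 nM) was incubated with 0.06 mM NADH and 0.2 mM pyruvate for 5 min at room temperature in Tris pH 7.4. Remaining NADH was coupled through diaphorase/resazurin, and resorufin fluorescence was read at 0 and 20 min.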
ClpP mod – qHTS Assay for Activators of ClpP | ATP-dependent Clp protease proteolytic subunit (Bacillus subtilis (strain 168)), P80244 | purified B. subtilis ClpP, FRET peptide cleavage, 20 min | Potency, µM (titrated, usually from 57.5 µM), without a hit: at the top dose activity change, negative = active | 1.9% of 340,000 active | AID 651965, 2013; active = well fitted falling curve with a large enough effect; inconclusive = small, poorly fitted or top-dose-only effect; inactive = no such curve, though single readings can be large or run the other way; also: potency is read from the fitted curve at half-maximal effect; the source files actives as falling curves though it sought activators and does not explain the sign; nearly all actives have a fitted effect of over 65% in size
Target sequence (P80244 whole entry, looked up): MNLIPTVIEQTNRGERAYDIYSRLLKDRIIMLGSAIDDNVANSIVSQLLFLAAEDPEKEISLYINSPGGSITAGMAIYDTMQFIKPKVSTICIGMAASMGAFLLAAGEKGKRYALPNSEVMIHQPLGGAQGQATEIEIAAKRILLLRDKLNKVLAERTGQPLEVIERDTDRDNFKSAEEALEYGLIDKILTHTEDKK
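FRET quenching reversal measured ClpP activation: 10 microg/mL B. subtilis ClpP at pH 8 with the FRET-FV decapeptide, read at 430 nm after 320 nm excitation. The 20-min minus 0-min signal was scaled between DMSO/no-enzyme wells and ADEP (5.8 microM final).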
KCNH2 3.1 inh – qHTS for Inhibitors of KCHN2 3.1: Mutant qHTS; U2OS KCNH2 3.1, thallium flux FluxOr; stronger effect = lower value; 0.95% of 340,000 active; Potassium voltage-gated channel subfamily H member 2, brain isoform KCNH2 3.1 (human); activity change, % (tested at about 1.8 µM);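 active = maximum activity change below -70%; inconclusive = maximum activity change from -70% to -50%; inactive = maximum activity change above -50%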;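 also: thallium influx rate constant from kinetic fluorescence after stimulation buffer; % is scaled to controls: 0 for no effect and ±100 for the full control effect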
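Measured as rate of thallium-driven FluxOr signal in transduced U2OS cells carrying the 3.1 channel, read kinetically for 2 min upon stimulation; values are rate constants scaled to DMSO control wells.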
ALOX12 inh – Primary qHTS assay for inhibitors of human arachidonate 12S-lipoxygenase (ALOX12): Round 2; Potency, µM (series often up to 108 µM), inactives show at the highest dose activity change, negative = inhibition, actives largely listed as inhibitors; Polyunsaturated fatty acid lipoxygenase ALOX12 (Homo sapiens), P18054; 1.1% of 580,000 active; AID 1671190, 2021; purified 12hLO, xylenol orange hydroperoxide absorbance; active = well fitted inhibition curve with a large enough effect; inconclusive = small, poorly fitted or top-dose-only effect, or another doubt; inactive = no such curve, though single readings can be large or run the other way; also: potency is read from the fitted curve at half-maximal effect; % is scaled to controls: 0 for no effect and ±100 for the full control effect
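Hydroperoxide product was detected by ferrous iron/xylenol orange as the 573 to 405 nm absorbance ratio. Arachidonic acid at 40 uM (final) was turned over for 30 min at room temperature by 150 nM human 12hLO, pH 7.0 Hepes buffer, after 15 min compound preincubation.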
Chronic BCR inh – qHTS Assay to Find Inhibitors of Chronic Active B-Cell Receptor Signaling. 0.05% of 340,000 active. ABC-DLBCL IkBa-CBG/CBR reporter, luminescence ratio, 4 h. Potency, µM (highest dose often 46.1 µM), inactives show at the top dose activity change, negative = inhibition, most hits filed as inhibitors; active = well fitted inhibition curve with a large enough effect in the signal ratio, with a control signal flat, not every such curve was filed as active; inconclusive = small, poorly fitted or top-dose-only effect, or effect the other way, or a change in a side signal; the % refers to the signal ratio;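 also: potency is read from the fitted curve at half-maximal effect; plate controls were basal doxycycline-induced cells for no effect and cells given 10 µM MG132 for full effect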
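TMD8 ABC-DLBCL cells carrying doxycycline-inducible green luciferase fused to IkappaBalpha plus unfused red luciferase were exposed to compounds (up to 46 uM) for 4 hrs at 37C. Activity came from the overlap-corrected green/red luminescence ratio.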
KCNH2 WT inh – qHTS for Inhibitors of KCHN2 3.1: Wildtype qHTS | 0.37% of 340,000 active | activity change, % at 1.84 µM | Voltage-gated inwardly rectifying potassium channel KCNH2 (Homo sapiens), Q12809 | AID 720551, 2013 | U2OS, BacMam KCNH2, thallium flux FluxOr; stronger effect = lower value;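 active = maximum activity change below -70%; inconclusive = maximum activity change between -70% and -50%; inactive = maximum activity change above -50%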; also: % is scaled to controls: 0 for no effect and ±100 for the full control effect
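U2OS cells transduced with wild-type KCNH2 virus are loaded with FluxOr dye for 45 min, and thallium flux is measured in kinetic reads before and after stimulation buffer. Rate constants are normalized to DMSO controls.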
* = called active by the depositor; ? = inconclusive; . = not tested or not shown; ! = repeats disagree; [ ] = dose if it differs, or a comment.

SMILES	LDHA block	ClpP mod	KCNH2 3.1 inh	ALOX12 inh	Chronic BCR inh	KCNH2 WT inh
COc1ccc2c(c1)CCCN2C(=O)c1cc2cc(Cl)ccc2nc1C	0	.	.	45µM*	.	.
CCc1ccc(S(=O)(=O)c2cn(CC)c3cc(N4CCCCC4)c(F)cc3c2=O)cc1	-4	25µM*	.	5%	.	.
CC(=O)/C(=C/Nc1ccc(Oc2ccccc2)cc1)c1ccccc1	-1	7.9µM*	-3	-1%	?	1
COc1cccc2[nH]c3c(Cl)ncnc3c12	-9	16µM*	0	-14%	?	-184*
COC(=O)c1cc(-c2ccco2)nc2c(C)cccc12	7	.	.	?	.	.
CCCNC(=O)CCc1c(C)n(CC)c2cc(-c3ccccc3OC)nn2c1=O	-1	.	.	6%	.	.
O=[S+]([O-])(c1ccccc1)N1CC2(COCCN(Cc3ccc4c(c3)CCO4)C2)C1	.	.	.	-4%[176 µM]	.	.
CCc1c(C)sc(NC(C)=O)c1C#N	6	.	.	32µM*	.	.
CCC1(CC)Cc2ccccc2-c2nc(NCCO)[nH]c(=O)c21	1	6.3µM*	-3	?	0%	4
CN(C)CCCN=c1c2ccccc2n(C)c2[nH]c(=O)n(C)c(=O)c12	.	.	.	22µM*	.	.
O=C1C(O)=C(c2ccccc2)C(c2ccccc2F)N1c1ccc(F)cc1 (stereo not given)	-41*	.	.	-9%	.	.
Cc1cccc(-c2nc3cc(NC(=O)C4CCCO4)ccc3o2)c1 (stereo not given)	-3	?	4	-8%	?	2
CCC(CC)NC(=O)NC(C)c1ccc(Br)cc1 (stereo not given)	-1	.	.	?	.	.
COC(=O)c1[nH]c2ccc(C)cc2c1NC(=O)c1ccccc1F	-4	.	.	?	.	.
O=C(COc1cccnc1[N+](=O)[O-])N1CCN(S(=O)(=O)c2ccccc2)CC1	0	4%	1	-12%	?	3
CCN1c2ccccc2-c2nc3ccccc3n2C1c1cccnc1 (stereo not given)	-5	32µM*	-1	3%	?	4
CC(C)c1ccc(NC(=O)CSc2nc3ccsc3c(=O)n2Cc2ccc(C(=O)O)cc2)cc1	-6	-1%	-2	-9%	0%	-5
COc1ccc(-c2ncncc2-c2ccc(OC)c(OC)c2)c(O)c1	3	20µM*	0	?	?	-1
O=C(O)c1cc(-c2ccc3c(c2)OCO3)nc2ccccc12	17	-4%	-3	?	?	8
CNC(=O)[C@@H]1C[C@H](Oc2cccnc2)CN1C(=O)c1ccc(Cc2c(C)noc2C)o1	.	.	.	19%	.	.
CC(=O)Nc1ccc(S(=O)(=O)NCCOc2ccc(Cl)cc2C)cc1	0	.	-190*	-20%	5%	-120*
COc1ccc(NC(=O)NCCCN2CCC(Cc3ccccc3)CC2)cc1	-6	-1%	-104*	?	-6%	-44
COc1ccc(C2=NN(c3nc4ccccc4s3)C(=O)/C2=C\N(C)C)cc1	-10	0%	16	22µM*	-2%	7
Cc1cccc(/C=C(/C(=O)N(C)Cc2ccsc2)c2cccs2)c1	-4	.	.	-19%	.	.
COc1cccc(N2CC(C(=O)Nc3ccccc3C(=O)N3CCN(c4ccccc4)CC3)CC2=O)c1 (stereo not given)	-8	.	.	?	.	.
SMILES	LDHA block	ClpP mod	KCNH2 3.1 inh	ALOX12 inh	Chronic BCR inh	KCNH2 WT inh
Clc1ccccc1OCCCCN1CCCC1	-16	5%	-12	?	-6%	18
CC1=C(C#N)C(c2cccnc2)C2=C(CC(C)(C)CC2=O)N1 (stereo not given)	-2	14µM*	3	21%	-2%	16
c1ccc2c(-c3nc4ccccc4[nH]3)cccc2c1	-3	5%	-122*	22%	.	16
CC1CCC(N2CCN(S(C)(=O)=O)CC2)CC1 (stereo not given)	-34*	0%	2	?	12%	-7
Cc1nc2ccn(Cc3cccs3)c(=O)c2cc1C(=O)NCc1ccccc1	-11	4%	.	-14%	.	.
CN(C)c1ccc2ncc(Nc3ccc(Oc4ccccc4)cc3)n2n1	.	.	.	3%[176 µM]	.	.
O=C(/C=C/c1ccco1)c1cccc([N+](=O)[O-])c1	8	-6%	9	25µM*	.	10
O=C(COC(=O)c1ccccc1[N+](=O)[O-])c1ccc(F)cc1	3	.	.	-26%	.	.
CCNc1nc(-c2ccc(NC(C)=O)cc2)cs1	-18	.	.	28µM*	.	.
COc1cccc(Nc2nnc(SCc3nc4ccccc4s3)s2)c1	-8	-3%	5	1%	0%	-4
Cc1c(C=O)c2ccccc2n1CC(=O)NCc1ccc2c(c1)OCO2	-3	.	-390*	-25%	2%	-3
O=[N+]([O-])c1ccc(N2CCN(c3ccc([N+](=O)[O-])cc3CO)CC2)c(CO)c1	-1	0%	-89*	0%	0%	?
CC(=O)C1=C(C)NC(SCC(=O)c2ccc(F)cc2)=C(C#N)C1CC(C)C (stereo not given)	3	-3%	-7	?	?	22
Cn1ccnc1CN1C[C@H]2CN(C(=O)NCc3ccccc3)CCN2C1=O	.	.	.	35%[176 µM]	.	.
CCOC(=O)c1ccc(NC(=O)c2nc3ccccc3nc2N2CCCCC2)cc1	-5	.	.	16%	.	.
